Holding throughout (assay): DAPPL (digital affinity profiling via proximity ligation, sequencing); 10 mM Tris-HCl pH 7.5, 50 mM NaCl, 1 mM DTT, 4% glycerol, room temperature, 30 min; GST-TFs on glutathione beads, 16-mer random dsDNA library, 0.1% formaldehyde crosslink after washing; high values mean tight binding
Conditions in all cases: protein: recombinant; tags: N-terminal GST; dsDNA, one strand shown

The target in one assay is T1, FLI1 (Homo sapiens, UniProt Q01543 1-452).
T1 sequence: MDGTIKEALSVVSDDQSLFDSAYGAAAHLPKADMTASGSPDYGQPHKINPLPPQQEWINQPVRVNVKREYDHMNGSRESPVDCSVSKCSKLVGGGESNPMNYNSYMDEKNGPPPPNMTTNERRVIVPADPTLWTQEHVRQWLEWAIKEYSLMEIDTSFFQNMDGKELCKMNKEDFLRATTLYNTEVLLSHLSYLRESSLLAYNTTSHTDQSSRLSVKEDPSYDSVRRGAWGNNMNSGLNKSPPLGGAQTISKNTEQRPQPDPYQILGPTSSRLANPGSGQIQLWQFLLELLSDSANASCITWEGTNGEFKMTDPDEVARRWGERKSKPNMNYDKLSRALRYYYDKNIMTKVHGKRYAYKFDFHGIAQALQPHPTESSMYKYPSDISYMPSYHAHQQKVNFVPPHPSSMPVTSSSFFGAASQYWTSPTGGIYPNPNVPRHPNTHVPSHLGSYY
The method in brief:
(§1)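 Each value of binding signal is a hexamer's read frequency for a factor divided by the same hexamer's frequency in the tag-only sample. Barcoded, bead-captured GST fusions of human transcription factors made in yeast were pooled with that sample and incubated with 200 nmole of a random double-stranded 16-mer DNA library in Tris/NaCl/DTT/glycerol buffer at room temperature for 30 min. Washing, 0.1% formaldehyde crosslinking, proximity ligation, PCR and Illumina NextSeq500 sequencing followed.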

For a further assay, the target named is ELF1 (Homo sapiens, UniProt P32519 1-619). In a few lines: as §1
ELF1, sequence (P32519 whole entry): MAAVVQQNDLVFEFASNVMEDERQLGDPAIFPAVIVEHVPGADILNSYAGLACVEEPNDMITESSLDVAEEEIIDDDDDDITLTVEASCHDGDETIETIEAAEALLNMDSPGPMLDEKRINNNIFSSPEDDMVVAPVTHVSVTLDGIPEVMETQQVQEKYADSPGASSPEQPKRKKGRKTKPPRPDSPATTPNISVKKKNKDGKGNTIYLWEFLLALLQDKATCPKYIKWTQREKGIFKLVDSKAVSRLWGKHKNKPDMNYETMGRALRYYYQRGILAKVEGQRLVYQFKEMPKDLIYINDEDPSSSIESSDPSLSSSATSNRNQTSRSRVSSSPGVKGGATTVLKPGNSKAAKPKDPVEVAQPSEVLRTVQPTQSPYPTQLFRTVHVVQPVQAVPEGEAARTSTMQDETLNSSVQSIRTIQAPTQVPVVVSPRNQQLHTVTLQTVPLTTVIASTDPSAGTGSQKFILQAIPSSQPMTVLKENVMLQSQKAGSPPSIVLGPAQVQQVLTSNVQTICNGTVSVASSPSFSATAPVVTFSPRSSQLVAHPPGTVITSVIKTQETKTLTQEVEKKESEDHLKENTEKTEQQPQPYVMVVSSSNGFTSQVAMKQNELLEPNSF
The next assay concerns the target SPIB (Homo sapiens, UniProt Q01892 1-262). In a few lines: as §1
In another assay the target is T2, ELK3 (Homo sapiens, UniProt P41970 1-407).
T2 sequence: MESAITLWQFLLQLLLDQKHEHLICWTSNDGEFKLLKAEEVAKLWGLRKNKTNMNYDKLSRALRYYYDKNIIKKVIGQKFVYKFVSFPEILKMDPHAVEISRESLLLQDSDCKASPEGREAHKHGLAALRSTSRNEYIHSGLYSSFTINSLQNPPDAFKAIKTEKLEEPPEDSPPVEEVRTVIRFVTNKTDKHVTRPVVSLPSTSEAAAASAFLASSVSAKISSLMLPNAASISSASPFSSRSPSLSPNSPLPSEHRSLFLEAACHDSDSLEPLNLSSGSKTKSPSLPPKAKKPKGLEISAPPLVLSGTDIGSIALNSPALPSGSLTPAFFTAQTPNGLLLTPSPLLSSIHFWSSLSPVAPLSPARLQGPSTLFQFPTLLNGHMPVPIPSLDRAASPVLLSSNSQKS
The method in brief: as §1

Another assay addresses ELF4 (Homo sapiens, UniProt Q99607 1-663). The method in brief:
as §1

For the next assay, the target named is T3, ETV7 (Homo sapiens, UniProt Q9Y603 1-341).
T3 sequence: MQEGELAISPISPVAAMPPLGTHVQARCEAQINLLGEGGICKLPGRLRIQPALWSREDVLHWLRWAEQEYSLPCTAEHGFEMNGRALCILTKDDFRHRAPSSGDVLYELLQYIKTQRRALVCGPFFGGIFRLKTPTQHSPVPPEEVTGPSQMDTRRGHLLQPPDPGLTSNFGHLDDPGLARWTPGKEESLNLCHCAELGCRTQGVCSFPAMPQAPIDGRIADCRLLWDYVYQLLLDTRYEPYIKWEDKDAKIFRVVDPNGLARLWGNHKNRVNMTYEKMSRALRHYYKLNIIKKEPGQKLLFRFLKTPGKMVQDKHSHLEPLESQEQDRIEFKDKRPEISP
The method in brief:
as §1

In a further assay the target is T4, ELK4 (Homo sapiens, UniProt P28324-2 1-405).
T4 sequence: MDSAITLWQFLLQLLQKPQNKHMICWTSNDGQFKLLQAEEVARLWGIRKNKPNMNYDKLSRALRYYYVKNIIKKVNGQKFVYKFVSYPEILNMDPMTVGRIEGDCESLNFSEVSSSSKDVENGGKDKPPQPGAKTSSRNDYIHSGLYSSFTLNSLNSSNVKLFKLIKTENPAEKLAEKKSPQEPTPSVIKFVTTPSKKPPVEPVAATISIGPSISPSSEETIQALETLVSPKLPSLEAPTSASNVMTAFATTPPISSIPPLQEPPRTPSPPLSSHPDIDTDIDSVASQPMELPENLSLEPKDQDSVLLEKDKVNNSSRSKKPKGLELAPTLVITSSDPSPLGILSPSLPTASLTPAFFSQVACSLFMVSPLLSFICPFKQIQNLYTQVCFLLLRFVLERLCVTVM
In a few lines: as §1

For another assay, the target named is T5, ETV2 (Homo sapiens, UniProt O00321 1-342).
T5 sequence: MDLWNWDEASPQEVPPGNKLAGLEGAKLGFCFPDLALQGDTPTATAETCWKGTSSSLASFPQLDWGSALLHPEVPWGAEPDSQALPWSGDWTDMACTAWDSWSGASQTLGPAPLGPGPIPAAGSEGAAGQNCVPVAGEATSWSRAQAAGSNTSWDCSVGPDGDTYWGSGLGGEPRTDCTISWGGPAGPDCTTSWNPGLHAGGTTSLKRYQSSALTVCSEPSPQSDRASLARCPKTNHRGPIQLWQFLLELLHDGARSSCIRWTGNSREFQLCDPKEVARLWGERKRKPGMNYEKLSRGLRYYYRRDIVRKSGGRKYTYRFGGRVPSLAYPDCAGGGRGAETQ
In a few lines: as §1

The target in the next assay is CRX (Homo sapiens, UniProt O43186 1-299). The method in brief:
as §1

The next assay addresses ETV1 (Homo sapiens, UniProt P50549 1-477). The method in brief: as §1
The target in the next assay is T6, ETV3L (Homo sapiens, UniProt Q6ZN32 1-361).
T6 sequence: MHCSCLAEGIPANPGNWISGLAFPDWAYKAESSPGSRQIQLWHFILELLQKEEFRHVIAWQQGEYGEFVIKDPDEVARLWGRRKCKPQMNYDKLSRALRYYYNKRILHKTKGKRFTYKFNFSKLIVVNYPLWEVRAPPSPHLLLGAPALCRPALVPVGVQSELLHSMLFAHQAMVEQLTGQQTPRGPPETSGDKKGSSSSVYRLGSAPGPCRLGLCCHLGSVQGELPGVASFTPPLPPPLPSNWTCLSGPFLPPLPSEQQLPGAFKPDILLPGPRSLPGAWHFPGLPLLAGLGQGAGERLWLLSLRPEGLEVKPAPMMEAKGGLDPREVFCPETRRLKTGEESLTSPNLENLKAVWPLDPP
In a few lines: as §1

A further assay deals with T7, ETV3 (Homo sapiens, UniProt P41162-2 1-143).
T7 sequence: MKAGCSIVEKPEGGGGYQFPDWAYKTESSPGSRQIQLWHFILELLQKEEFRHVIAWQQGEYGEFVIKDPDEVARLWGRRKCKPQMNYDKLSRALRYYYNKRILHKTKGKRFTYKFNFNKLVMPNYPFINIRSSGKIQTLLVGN
In a few lines: as §1

ELF4, sequence (Q99607 whole entry): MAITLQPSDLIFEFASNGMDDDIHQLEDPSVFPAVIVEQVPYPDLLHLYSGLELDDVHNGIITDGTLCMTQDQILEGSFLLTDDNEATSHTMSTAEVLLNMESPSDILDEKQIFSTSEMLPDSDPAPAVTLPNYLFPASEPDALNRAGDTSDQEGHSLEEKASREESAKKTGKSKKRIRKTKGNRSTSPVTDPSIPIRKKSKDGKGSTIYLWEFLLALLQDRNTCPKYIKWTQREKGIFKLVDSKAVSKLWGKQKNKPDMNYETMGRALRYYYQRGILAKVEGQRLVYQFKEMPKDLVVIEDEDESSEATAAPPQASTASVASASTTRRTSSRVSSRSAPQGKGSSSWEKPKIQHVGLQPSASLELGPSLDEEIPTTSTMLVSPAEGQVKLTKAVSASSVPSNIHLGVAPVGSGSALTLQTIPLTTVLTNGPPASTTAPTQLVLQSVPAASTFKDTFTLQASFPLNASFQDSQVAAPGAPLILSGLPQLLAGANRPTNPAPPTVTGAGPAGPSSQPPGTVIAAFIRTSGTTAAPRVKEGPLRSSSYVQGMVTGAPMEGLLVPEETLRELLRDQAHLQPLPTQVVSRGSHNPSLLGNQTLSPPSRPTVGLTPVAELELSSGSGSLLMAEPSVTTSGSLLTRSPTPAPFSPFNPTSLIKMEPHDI
SPIB, sequence (Q01892 whole entry): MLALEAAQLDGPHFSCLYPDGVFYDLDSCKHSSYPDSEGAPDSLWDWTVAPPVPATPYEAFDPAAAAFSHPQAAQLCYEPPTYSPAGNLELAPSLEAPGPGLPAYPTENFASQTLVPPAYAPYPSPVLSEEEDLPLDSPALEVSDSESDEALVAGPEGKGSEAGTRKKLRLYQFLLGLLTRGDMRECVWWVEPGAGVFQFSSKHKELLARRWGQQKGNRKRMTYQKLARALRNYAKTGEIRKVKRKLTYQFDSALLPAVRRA
ETV1, sequence (P50549 whole entry): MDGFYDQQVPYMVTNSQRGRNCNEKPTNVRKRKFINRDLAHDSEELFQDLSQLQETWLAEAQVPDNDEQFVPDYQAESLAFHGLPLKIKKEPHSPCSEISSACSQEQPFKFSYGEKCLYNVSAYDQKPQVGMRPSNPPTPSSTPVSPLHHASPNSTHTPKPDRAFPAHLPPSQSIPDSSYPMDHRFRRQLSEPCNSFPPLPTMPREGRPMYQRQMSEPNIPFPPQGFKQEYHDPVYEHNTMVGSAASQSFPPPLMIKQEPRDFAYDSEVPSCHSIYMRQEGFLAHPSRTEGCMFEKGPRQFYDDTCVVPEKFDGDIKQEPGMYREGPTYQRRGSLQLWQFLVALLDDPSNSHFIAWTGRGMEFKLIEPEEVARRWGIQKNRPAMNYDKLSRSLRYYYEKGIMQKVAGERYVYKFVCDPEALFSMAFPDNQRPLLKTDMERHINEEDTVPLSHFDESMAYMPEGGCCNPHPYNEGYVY
CRX, sequence (O43186 whole entry): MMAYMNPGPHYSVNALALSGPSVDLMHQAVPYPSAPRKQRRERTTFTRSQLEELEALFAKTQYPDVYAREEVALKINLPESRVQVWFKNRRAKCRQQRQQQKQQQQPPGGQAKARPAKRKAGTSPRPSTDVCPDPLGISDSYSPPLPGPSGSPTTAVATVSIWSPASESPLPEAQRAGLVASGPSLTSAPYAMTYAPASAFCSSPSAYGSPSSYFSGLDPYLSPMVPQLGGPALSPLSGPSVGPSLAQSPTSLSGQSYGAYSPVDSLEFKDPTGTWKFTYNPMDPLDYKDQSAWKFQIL

CAAAGT: the binding signal is 1.01 fold enrichment (6-mer frequency, TF over GST control) in the assay with FLI1; 1.03 fold enrichment (6-mer frequency, TF over GST control) with ELF1; 1.04 fold enrichment (6-mer frequency, TF over GST control) with SPIB; 1.06 fold enrichment (6-mer frequency, TF over GST control) with ELK3; 1.03 fold enrichment (6-mer frequency, TF over GST control) with ELF4; 1 fold enrichment (6-mer frequency, TF over GST control) with ETV7.
With CAAGCT, the binding signal in the assay with FLI1 is 1.05 fold enrichment (6-mer frequency, TF over GST control); in the assay with SPIB it was 1.04 fold enrichment (6-mer frequency, TF over GST control); with ELK3, 1.03 fold enrichment (6-mer frequency, TF over GST control); with ELF4 it was 1.02 fold enrichment (6-mer frequency, TF over GST control); with ELK4 it was 1.13 fold enrichment (6-mer frequency, TF over GST control); with ETV2 it was 1.02 fold enrichment (6-mer frequency, TF over GST control). For the same sequence, the binding signal with CRX was 1.1 fold enrichment (6-mer frequency, TF over GST control); with ETV1 it was 1.04 fold enrichment (6-mer frequency, TF over GST control); with ETV3L it was 1.05 fold enrichment (6-mer frequency, TF over GST control); with ETV3 it was 1.02 fold enrichment (6-mer frequency, TF over GST control).
